Screening results deposited in PubChem by National Center for Advancing Translational Sciences (NCATS).
In the library only some 7.4% were active in any assay of this set; here they are far more common.
p53 reactivator: mutant p53 re-activation in reporter cells; Potency, µM (series often up to 92.2 µM), inactives show top-dose activity change, positive = activation, actives largely listed as activators; H1299 p53-A138V BP100-luciferase reporter, luminescence, 24 h; 0.063% of 320,000 active; further: % of control where 0% means no effect; nearly all actives have a fitted effect of over 45% in size
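H1299 (p53-null), stable ts p53-A138V + BP100-Luc; 1000 cells/well, Opti-MEM/10% FBS; cpd 4 pt, 1:5; 24 h, 37 deg C, 5% CO2; detection reagent 10 min RT; luminescence.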
FLuc modulator: counter-screen for miR-21 project: firefly luciferase inhibitors or activators; P08659; Potency, µM (highest dose often 57.5 µM), for inactives: top-dose activity change, negative = inhibition, usual class: inhibitors; 6.9% of 360,000 active; purified FLuc, Km substrates, luminescence inhibition;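 further: plate controls were vehicle for no effect and reference inhibitor for full effect; nearly all actives have a fitted effect of over 55% in size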
Target sequence (P08659 whole entry, looked up): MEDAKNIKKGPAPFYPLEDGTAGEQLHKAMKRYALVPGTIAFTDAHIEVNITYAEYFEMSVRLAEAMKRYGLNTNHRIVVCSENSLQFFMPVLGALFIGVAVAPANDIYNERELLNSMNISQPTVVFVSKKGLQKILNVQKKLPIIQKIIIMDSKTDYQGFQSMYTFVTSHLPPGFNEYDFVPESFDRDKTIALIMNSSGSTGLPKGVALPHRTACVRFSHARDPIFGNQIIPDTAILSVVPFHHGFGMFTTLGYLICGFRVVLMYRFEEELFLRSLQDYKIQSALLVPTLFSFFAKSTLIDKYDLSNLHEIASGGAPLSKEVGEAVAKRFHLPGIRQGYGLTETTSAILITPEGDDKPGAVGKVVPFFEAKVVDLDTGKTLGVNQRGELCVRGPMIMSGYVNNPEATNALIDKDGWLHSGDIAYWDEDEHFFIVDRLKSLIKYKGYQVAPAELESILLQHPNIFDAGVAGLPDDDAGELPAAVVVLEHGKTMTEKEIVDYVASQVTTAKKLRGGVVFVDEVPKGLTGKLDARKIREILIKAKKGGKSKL
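Purified P. pyralis luciferase (10nM final) with 10uM D-luciferin and 10uM ATP (Km levels) in 50mM Tris acetate pH 7.5, 10mM Mg acetate, 0.01% Tween-20, 0.05% BSA; qHTS 6-point titration, ~60 µM downward; luminescence read.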
ELG1 genotox: inducers of genotoxicity in HEK293T ELG1-luciferase cells; Potency, µM (titrated, usually from 46 µM), for the others: at the top dose activity change, positive = activation, actives largely listed as activators; HEK293T ELG1-luciferase reporter, luminescence, 16 h; 1.3% of 330,000 active; further: % of control where 0% means no effect; nearly all actives have a fitted effect of over 60% in size
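16 hr compound incubation (37 °C, 5% CO2) of HEK293T cells carrying luciferase-tagged ELG1; luciferase then measured by ONE-Glo luminescence after 30 min at RT.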
SMN2 splice enh: increases expression of the SMN2 splice variant; Potency, µM (doses to about 46.1 µM), for the others: top-dose activity change, positive = activation, hits mostly activators; HEK293 SMN2-luciferase splicing reporter, luminescence, 30-36 h; 2.8% of 210,000 active; further: % of control where 0% means no effect; nearly all actives have a fitted effect of over 55% in size
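qHTS luciferase splicing reporter: luminescence rises when SMN2 exon 7 is included in transfected HEK293 cells. Compound exposure lasted 30-36 h at 37C, with 4.5 mM final sodium butyrate as control, followed by a ONE-Glo read.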
NPC1 prom act: activators of NPC1 promoter; Huh7 NPC1 promoter luciferase reporter, 24 h; Potency, µM (highest dose often 9.22 µM), for inactives: at the top dose activation, usual class: activators; 2.4% of 320,000 active; AID 485313; further: % of control where 0% means no effect; nearly all actives have a fitted effect of over 60% in size
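Luminescence from an NPC1 promoter-driven luciferase reporter in stably transfected Huh7 cells was measured after 24 h compound treatment at 37 °C, followed by 10 min ambient incubation with luciferase detection reagent.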
Rab9 promoter act: activators of Rab9 promoter; Huh7 Rab9 promoter-luciferase reporter, luminescence, 24 h; Potency, µM (top dose mostly 9.22 µM), for the others: at the highest dose activation, negative = inhibition, actives largely listed as activators; 2.8% of 320,000 active; further: % of control where 0% means no effect; nearly all actives have a fitted effect of over 60% in size
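Huh7 cells stably carrying a Rab9 promoter-luciferase reporter, 1500 cells per well in OP-MEM I with 10% FBS, treated with compound 24 hours at 37C. Luciferase activity read by luminescence after 10 minutes with Amplite reagent.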
Numbers without * were called inactive; [ ] = remark or other dose. The call rests on the fitted dose curve; in most records, active means well fitted curve in the direction sought with a large enough effect; inconclusive means small, poorly fitted or top-dose-only effect, or another doubt; inactive means no such curve, though single readings can be large; an effect the other way counts as inactive or inconclusive. Potency means the concentration at half of the fitted maximal effect.

`CCOc1ccc(N/C=C/C(=O)c2ccc(OC)c(OC)c2)cc1` gave p53 reactivator inconclusive, FLuc modulator 3.01µM*, ELG1 genotox 18.3µM*, NPC1 prom act 3.16µM* and Rab9 promoter act 4.47µM*.
For O=C1CC(NS(=O)(=O)c2ccc3ccccc3c2)CN1c1ccccc1 (stereo not given) the results were p53 reactivator 0.2%, FLuc modulator -0.6%, ELG1 genotox -6.7%, NPC1 prom act -2.2% and Rab9 promoter act 0.1%.
`ClC1=C(Cl)C(Cl)(Cl)C(Cl)=C1Cl` gave SMN2 splice enh 0.0%.
`CC1CCC2(CC1)NC(=O)N(CC(=O)Nc1ccc(C(N)=O)cc1)C2=O` (stereo not given) gave p53 reactivator 0.8% and ELG1 genotox 0.1%.
Screening COC(=O)[C@@]12CCCN1[C@H](c1ccc(-c3ccc(C(C)=O)cc3)c(OC)c1)[C@H]1C(=O)N(C)C(=O)[C@H]12 returned p53 reactivator -3.0%, FLuc modulator 0.2%, ELG1 genotox 3.5%, NPC1 prom act -0.9% and Rab9 promoter act -3.8%.
Screening COc1ccc(Nc2cc(C(=O)NCc3ccccn3)c3ccccc3n2)c(OC)c1 returned p53 reactivator 4.4%, FLuc modulator 10.7µM*, ELG1 genotox -6.0%, SMN2 splice enh 0.6%, NPC1 prom act 6.3% and Rab9 promoter act inconclusive.
Screening CC(C)n1nnnc1SCC(=O)Nc1ccc2c(c1)OCCO2 returned p53 reactivator 6.9%, FLuc modulator 16.9µM*, ELG1 genotox inconclusive, NPC1 prom act 3.16µM* and Rab9 promoter act inconclusive.
For CC[C@@H](C)[C@H](NS(=O)(=O)c1cccc2ccccc12)C(=O)N[C@H](C=O)Cc1c[nH]c2ccccc12 the results were SMN2 splice enh 12.9%.
COc1ccc2nc(NC(=O)CN3CCOCC3)sc2c1 was read as p53 reactivator 17.2%, FLuc modulator inconclusive, ELG1 genotox inconclusive, SMN2 splice enh 10.5%, NPC1 prom act 14.7% and Rab9 promoter act 27.1%.
`O=C(O)/C=C(\CC(=O)O)C(=O)O` gave SMN2 splice enh -11.5%[9.22 µM].
O=C(c1cc(-c2ccc3c(c2)OCO3)on1)N1CCCCC1 was read as p53 reactivator -0.1%, FLuc modulator 0.849µM*, ELG1 genotox 0.116µM*, NPC1 prom act 0.316µM* and Rab9 promoter act 0.501µM*.
`O=C(Nc1ccccn1)c1onc2c1CCCC2` gave FLuc modulator 0.757µM*, ELG1 genotox inconclusive, SMN2 splice enh 0.708µM*, NPC1 prom act 0.355µM* and Rab9 promoter act 0.398µM*.
O=C(NC1CC(=O)N(c2ccc(Cl)cc2)C1)N1CCN(C(=O)c2ccco2)CC1 (stereo not given) was read as p53 reactivator -0.4%, FLuc modulator 7.7%, ELG1 genotox 1.6%, NPC1 prom act 1.4% and Rab9 promoter act -3.2%.
For Cc1nn2cc(-c3ccc(OC(C)C)cc3)nc2s1 the results were FLuc modulator 1.35µM* and SMN2 splice enh 6.4%.
For O=C(CCc1ccccc1)c1ccc2c(c1)OCCCO2 the results were p53 reactivator inconclusive, FLuc modulator 4.26µM*, ELG1 genotox 4.11µM*, SMN2 splice enh inconclusive, NPC1 prom act 3.16µM* and Rab9 promoter act 0.631µM*.
For c1ccc(-c2n[nH]c(-c3ccccn3)n2)cc1 the results were p53 reactivator inconclusive, FLuc modulator 12µM*, ELG1 genotox inconclusive, SMN2 splice enh 11.2µM*, NPC1 prom act 2µM* and Rab9 promoter act 3.55µM*.
Screening O=C(Cn1c(=O)n(Cc2ccc(C(=O)NCc3ccc4c(c3)OCO4)cc2)c(=O)c2ccccc21)Nc1cccc(Cl)c1 returned FLuc modulator -5.8% and SMN2 splice enh -0.8%.
